# VDR inh: inhibitors of human vitamin D receptor | VDR-SRC2-3 peptide fluorescence polarization, 2 h | Potency, µM, for the others: max response, negative = inhibition, actives largely listed as inhibitors | hit rate 0.93% among 400,000 | AID 504847; further: on the % scale 0 is the no-effect control and ±100 the full control effect
#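 After 23 nl compound addition and a short centrifugation, plates sat for 2 hours at ambient temperature; polarization of fluorescence then indicated loss of VDR binding to peptide SRC2-3.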
# HP1b binding inh: blocks HP1-beta chromodomain binding to methylated histone tails; AlphaScreen HP1-beta / biotin-H3K9me3 peptide binding; Potency, µM (series often up to 114 µM), for the others: at the top dose activity change, negative = inhibition, actives largely listed as inhibitors; hit rate 0.56% among 390,000; AID 540317; further: nearly all actives have a fitted effect of over 70% in size
# Target sequence (P83916 whole entry, looked up): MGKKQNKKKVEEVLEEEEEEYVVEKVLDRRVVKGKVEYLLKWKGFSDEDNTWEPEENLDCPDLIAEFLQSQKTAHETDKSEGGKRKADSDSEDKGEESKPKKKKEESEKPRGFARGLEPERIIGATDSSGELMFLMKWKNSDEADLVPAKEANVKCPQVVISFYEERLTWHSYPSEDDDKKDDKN
#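 AlphaScreen: HP1-beta (50 nM) preformed 30 min with biotin-H3(1-18)K9me3 peptide (50 nM) in PBS pH 7.4, 0.01% Tween-20. Compound added for 30 min at RT, then streptavidin donor/nickel chelate acceptor beads (10 ug/mL) for 30 min.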
# PLK1 PBD inh: blocks phosphopeptide binding to human PLK1 polo-box domain | P53350 | Plk1 PBD binding of FITC phosphopeptide, fluorescence polarization | Potency, µM, for the others: max response, negative = inhibition, actives largely listed as inhibitors | hit rate 2.8% among 360,000 | AID 720504; further: series mostly up to about 57 µM; on the % scale 0 is the no-effect control and ±100 the full control effect; nearly all actives have a fitted effect of over 65% in size
# BAZ2B block: inhibitors of human BAZ2B bromodomain. Q9UIF8. AlphaScreen BAZ2B-H3K14Ac peptide displacement. Potency, µM (highest dose often 114 µM), for inactives: at the top dose activity change, negative = inhibition, most hits filed as inhibitors. hit rate 4.4% among 360,000; further: on the % scale 0 is the no-effect control and ±100 the full control effect; nearly all actives have a fitted effect of over 60% in size
#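 Inhibition is scored as reduced AlphaScreen emission. The BAZ2B/b-H3(5-23)K14Ac complex (50 nM each) in PBS pH 7.4, 0.01% Tween-20 meets compound (up to 110 uM) for 30 min at RT before bead addition.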
# G9a inh: G9a (human) methyltransferase inhibition; hit rate 8.8% among 350,000; G9a H3K9 monomethylation, AlphaScreen, 2 h; AID 504332; Q96KQ7; Potency, µM (top dose mostly 102 µM), without a hit: top-dose activity, negative = inhibition, most hits filed as inhibitors; further: on the % scale 0 is the no-effect control and ±100 the full control effect; nearly all actives have a fitted effect of over 75% in size
# Target sequence (Q96KQ7 913-1193 limits assumed): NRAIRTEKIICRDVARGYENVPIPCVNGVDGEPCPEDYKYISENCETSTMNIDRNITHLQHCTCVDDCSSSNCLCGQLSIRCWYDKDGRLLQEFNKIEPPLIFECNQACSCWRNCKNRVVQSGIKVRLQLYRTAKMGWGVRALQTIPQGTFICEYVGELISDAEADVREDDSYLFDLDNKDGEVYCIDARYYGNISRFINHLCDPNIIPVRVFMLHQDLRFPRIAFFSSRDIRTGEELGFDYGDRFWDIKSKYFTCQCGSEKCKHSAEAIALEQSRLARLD
#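 AlphaScreen detection with an anti-monomethyl H3K9 antibody quantified product after a 2 h room-temperature reaction containing 500 nM biotinylated H3K9 peptide, 20 µM SAM and 20 nM enzyme, which had been preincubated 15 min with compound.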
# JMJD2A Tudor: blocks the human JMJD2A Tudor domain | AlphaScreen JMJD2A-Tudor / H3K4me3 peptide binding | Potency, µM (doses to about 114 µM), without a hit: at the top dose activity change, negative = inhibition, most hits filed as inhibitors | hit rate 4.4% among 390,000 | AID 504339; further: on the % scale 0 is the no-effect control and ±100 the full control effect; nearly all actives have a fitted effect of over 50% in size
# Starred values were filed as active, the others as inactive; ? = inconclusive; · = not tested or not shown; [ ] = another dose, or the depositor's remark. The list is not random: actives were taken first. Their share in the collection is about 11%. The call rests on the fitted dose curve; in most records, active means well fitted curve in the direction sought with a large enough effect; inconclusive means small, poorly fitted or top-dose-only effect, or another doubt; inactive means no such curve, though single readings can be large; an effect the other way counts as inactive or inconclusive. Potency means the concentration at half of the fitted maximal effect.
SMILES,VDR inh,HP1b binding inh,PLK1 PBD inh,BAZ2B block,G9a inh,JMJD2A Tudor
O=C(Cn1cc(SCc2ccc(F)cc2)c2ccccc21)N1CCCCCC1,-2%,64%,·,-1%,6%[59 µM],0%
COc1ccc(NC(=S)N(CCc2c(C)[nH]c3ccc(C)cc23)Cc2cccs2)cc1,-11%,11%,-1%,?,50µM*,?
O=C(NCc1ccc(Cl)cc1)NCC(F)(F)F,-8%,?,30µM*,6%,-2%,-14%[57.1 µM]
COc1cc(/C=C(\C#N)C(=O)c2c(C)[nH]c3ccccc23)cc(OC)c1OC,?,?,?,-13%,45µM*,28µM*
Cn1cccc1/C=N/NC(=O)CNc1ccc2ccccc2c1,-12%,?,-7%,25µM*,4µM*,56µM*
Fc1ccc(Oc2nccc(-c3ccc(Cl)cc3)n2)cc1,-5%,101%,2%,73%,16%[59 µM],41%
Cc1ccc(S(=O)(=O)NNC(=O)C23CCC(CC2)C3)cc1,·,·,-3%,·,·,·
CCCCc1cc(=O)oc2c(C)c(OCC(=O)N3CCC(C(=O)O)(c4ccccc4)CC3)ccc12,-11%,2%,-3%,-26%,3.2µM*,-22%
Nc1ccc(Nc2nc(-c3ccncc3)cs2)cc1,4%,-31%,-6%,?,40µM*,56µM*
O=C(COC(=O)c1ccccn1)c1ccc([N+](=O)[O-])cc1,?,29%,-16%,11µM*,11µM*,25µM*
Cc1cccc(NC(=S)Nc2ccc(N3CCOCC3)cc2)c1C,-18%,3%,-17%,-30%,40µM*,4%[57.1 µM]
CCN(C(=O)COC(=O)CCc1ccccc1OC)c1c(N)n(Cc2ccccc2)c(=O)[nH]c1=O,-4%,5%,-7%,15%,-30%,-17%
O=C(O)c1cccc(N/N=C/c2cccnc2)c1,-23%,18%,-12%,-13%,28µM*,-17%
CN(C)c1ccc(C(=S)N2CCOCC2)cc1,-9%,23%,-4%,·,3%[59 µM],1%
Cc1csc(NC(=O)CSc2ncc(-c3ccccc3)[nH]2)n1,-12%,3%,-13%,50µM*,3.2µM*,-27%
CCN1CCCc2cc(CN(CCN3CCOCC3)C(=S)Nc3cccc(C)c3)ccc21,9%,?,-8%,8.9µM*,?,11µM*
Cn1c(=O)c2c(nc(N3CCCCC3)n2CC(O)COc2ccccc2)n(C)c1=O (stereo not given),5%,10%,-11%,5%,21%,-17%
CC1=CC(c2ccccc2)n2nc(N3C(=O)CCC3=O)nc2N1 (stereo not given),4%,35%,-3%,?,20µM*,79µM*
Cc1ccc(-c2csc(N(CCO)CCCn3c(C(F)(F)F)nc4cc(C(F)(F)F)ccc43)n2)cc1,-12%,4%,-17%,?,25µM*,-35%
CCCCn1c(O)c2n(c1=O)Cc1ccccc1N=C2c1ccc(C)cc1,·,·,1%,·,·,·
CCCCN1CN(S(=O)(=O)c2cccs2)c2nc3ccccc3nc21,·,·,·,9%,?,·
CCn1c(-c2csc(-c3ccc(Cl)cc3)n2)n[nH]c1=S,-5%,50%,-9%,6%,?,-3%
CCCCOc1ccc(/C=C/C(=O)N(CC)CC(=O)Nc2ccc3c(c2)OCCO3)cc1OC,-6%,-15%,-5%,-39%,-41%,?
COc1ccc(N2C(c3ccsc3)=Cc3cc4c(cc3C2c2c[nH]c3ccccc23)OCO4)cc1 (stereo not given),·,·,-2%,·,·,·
O=C(COC(=O)c1nc(Cl)ccc1Cl)NC1CCCCCC1,-19%,31%,-2%,-21%,-15%,-6%
SMILES,VDR inh,HP1b binding inh,PLK1 PBD inh,BAZ2B block,G9a inh,JMJD2A Tudor
OC(C#CCN1CCCCC1)(c1ccccc1)c1ccccc1,-6%,23%,-5%,-24%,18%,-11%
COc1ccc(NC(=O)c2cccnc2)cc1,7%,30%,-9%,6%,51%,-8%
CSc1nsc(SCC(=O)Nc2ccccc2F)n1,-2%,21%,-16%,-2%,12%,9%
O=C(NC1CCCC1)c1ccc2c(=O)n(Cc3ccccc3)c(SCc3cccc([N+](=O)[O-])c3)nc2c1,14%,17%[57 µM],·,0%,5%[59 µM],-24%
O=C(Cn1nc(-c2cccc(Cl)c2)ccc1=O)Nc1ccc(C(=O)NC2CC2)cc1,-8%,21%,-5%,-4%,-2%,-11%
Oc1cccc(/C=N/N2CCN(c3ccccn3)CC2)c1,11%,17%,-4%,-27%,·,-17%
O=C(CCS(=O)(=O)c1cccc2nsnc12)Nc1ccc(F)cc1,-17%,3%,·,-1%,10µM*,-21%
COC(=O)c1ccc(NC(=S)Nc2ccccn2)cc1,-14%,12%,-5%,-5%,?,?
CCOc1ccc(-c2cn(-c3ccc(C)cc3)c(SCC(=O)Nc3ccc(C)cc3)n2)cc1,3%,11%,·,?,?,-23%
CCOC(=O)C1=C(C)OC(N)=C(C#N)C1c1cc2c(cc1[N+](=O)[O-])OCO2 (stereo not given),-16%,-14%,-19%,?,50µM*,?
Cc1ccccc1NC(=O)CSc1nc(N)c2c3c(sc2n1)CSC(C)(C)C3,2%,79µM*,-4%,?,?,-25%
CCS(=O)(=O)N1CC(=O)N(c2cc(Cl)ccc2C)C(C)(C(=O)NC2CCCCCC2)C1 (stereo not given),-1%,-7%,·,4%,1%[59 µM],-12%
CC(C)(C)c1nnc(NC(=O)c2cc(-c3ccccc3)nc3ccccc23)s1,?,-52%,24µM*,-35%,?,-33%
CC(C(=O)NC1CC(C)(C)NC(C)(C)C1)c1ccc([N+](=O)[O-])cc1 (stereo not given),2%,14%,-16%,-19%,-29%,-1%
Cc1ccc(NC(=O)C2COc3ccccc3O2)cc1S(=O)(=O)N1CCOCC1 (stereo not given),-9%,35%,-4%,2%,?,-15%
O=C(NCCN1CCCCCC1)C1CCCN1S(=O)(=O)c1cccc2nsnc12 (stereo not given),2%,38%,0%,-25%,3%,-3%
CN(C(=O)c1ccoc1)c1ccccc1I,-11%,34%,·,·,·,-1%
CC(=O)c1ccc(OCC(O)CN2CCN(c3ccccn3)CC2)cc1 (stereo not given),-11%,89%,-8%,-36%,56µM*,?
COCCNCc1ccccc1,?,-9%,30µM*,-2%,20%[59 µM],?

# Source: PubChem (National Center for Advancing Translational Sciences (NCATS))
